PubChem BioAssay AID1318 (The Scripps Research Institute Molecular Screening Center, 2008)
Out of some 1,200 compounds screened, about 160 (13%) were called active. Only a sample is shown. A number with no mark means an inactive call.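 Rule for the calls: active = activation above the solvent-only control well mean plus 3 SD, set per screening run (cut at about 120% in these data); inactive = the rest.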

Test: enhancement of STAT1-driven transcription – cell-based, NIH 3T3, luciferase luminescence, IFN-gamma, counter-screen for STAT3 activator project (AID 1318);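 note: 100% = IFN-gamma with DMSO median signal so 100% means no change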
Details: NIH 3T3 STAT1-luciferase reporter, at 5.7 µM, hits give high values

Q: With `COC(=O)c1[nH]c2ccccc2c1NC(=O)CN1CCCc2ccccc21` as the molecule, how does the activation (% of control) read?
A: 106%

Q: For `CSCCC(NC(=O)c1ccco1)C(=O)OCC(=O)Nc1ncc(Cl)c(C)c1Cl` (stereo not given), which activation (% of control) is on record?
A: 105%

Q: For `CCOc1ccc(C2c3[nH]c4ccccc4c3CCN2Cc2cn(CC)nc2C)cc1` (stereo not given), which activation (% of control) is on record?
A: 112%

Q: Which activation (% of control) does the source give for `COc1ccc(C2c3[nH]c4ccccc4c3CCN2CCCn2cccn2)cc1C` (stereo not given) here?
A: 95.6%

Q: With `CC(C)CNC(=O)COC(=O)/C=C/c1ccccc1[N+](=O)[O-]` as the molecule, how does the activation (% of control) read?
A: 89.1%

Q: With `O=C1CCCN1CCCNc1ncnc2c1[nH]c1ccccc12` as the molecule, how does the activation (% of control) read?
A: 82.6%

Q: With `CN1C(=O)/C(=C\c2cc(Br)cs2)c2ccccc21` as the molecule, how does the activation (% of control) read?
A: 116%

Q: For `Cc1cccc(C(=O)Nc2nnc(Cc3c[nH]c4ccccc34)s2)c1`, which activation (% of control) is on record?
A: 92.4%

Q: Which activation (% of control) does the source give for `O=C(O)CS/C(=C\c1ccc(F)cc1)c1nc2ccccc2s1` here?
A: 112%

Q: Which activation (% of control) does the source give for `Cn1cccc1C(=O)Nc1nccs1` here?
A: 104%

Q: With `COc1ccc(Cl)cc1NC(=O)c1oc(C)nc1C` as the molecule, how does the activation (% of control) read?
A: 98.8%

Q: For `Cc1ccc(/C=N/NC(=O)COc2ccccc2-c2ccccc2)cc1`, which activation (% of control) is on record?
A: 114%

Q: Which activation (% of control) does the source give for `OC(COc1ccc2ccccc2c1)CN1CCOCC1` (stereo not given) here?
A: 118%

Q: With `CSc1nc2sc3c(c2c(=O)[nH]1)CCc1ccccc1-3` as the molecule, how does the activation (% of control) read?
A: 95.8%

Q: For `NC(=O)CSc1c[nH]c2ccccc12`, which activation (% of control) is on record?
A: 99.4%

Q: With `COC(=O)c1[nH]c2cccc(C)c2c1NC(=O)CN1CCCc2ccccc21` as the molecule, how does the activation (% of control) read?
A: 93.5%

Q: Which activation (% of control) does the source give for `C/C(=N\NC(=O)CNc1cccc2ccccc12)c1ccc(Br)s1` here?
A: 92.6%

Q: For `Oc1cccc(C2c3[nH]c4ccccc4c3CCN2Cc2cnn(-c3ccccc3)c2)c1` (stereo not given), which activation (% of control) is on record?
A: 93.5%

Q: With `CCCS(=O)(=O)Nc1c(C(=O)O)[nH]c2ccccc12` as the molecule, how does the activation (% of control) read?
A: 94.9%

Q: With `Cc1cccc(C(=O)N2CCc3c([nH]c4ccccc34)C2CC(C)C)n1` (stereo not given) as the molecule, how does the activation (% of control) read?
A: 118%

Q: Which activation (% of control) does the source give for `N#Cc1c(C(F)(F)F)cc(-c2ccc(Cl)cc2)nc1SCC(=O)O` here?
A: 113%

Q: With `Cc1ccc(N=Nc2c(C)[nH]n(-c3ccccc3)c2=O)cc1` as the molecule, how does the activation (% of control) read?
A: 106%

Q: Which activation (% of control) does the source give for `Cc1ccc(C2=NN(C)c3nc4ccccc4n3C2)cc1` here?
A: 101%

Q: Which activation (% of control) does the source give for `CCNCc1cc2cc(C)ccc2[nH]c1=O` here?
A: 98.7%

Q: Which activation (% of control) does the source give for `N#Cc1ccccc1NC(=O)COc1c(Br)cc(Br)c2cccnc12` here?
A: 85.6%

Q: Which activation (% of control) does the source give for `Cc1nc2ccccc2cc1O` here?
A: 87.9%

Q: Which activation (% of control) does the source give for `O=C(O)CSCc1nc2ccccc2s1` here?
A: 120% (active)

Q: With `Cc1ccc(OCc2nnc(SC3CCc4ccccc4C3=O)n2C)cc1` (stereo not given) as the molecule, how does the activation (% of control) read?
A: 132% (active)

Q: For `Fc1ccc2nc(-c3ccccc3)nc(SCc3nnc(-c4ccccc4)o3)c2c1`, which activation (% of control) is on record?
A: 96.5%

Q: With `Cc1ccc(-c2cc(C(=O)Nc3nn[nH]n3)c3ccccc3n2)c(C)c1` as the molecule, how does the activation (% of control) read?
A: 97.5%

Q: For `O=c1[nH]c(CSc2ncc(-c3ccc(F)cc3)n2Cc2ccco2)nc2ccccc12`, which activation (% of control) is on record?
A: 100%

Q: For `CCCCC(=O)Nc1nc(C)c(-c2csc(Nc3ccc(Cl)cc3)n2)s1`, which activation (% of control) is on record?
A: 102%

Q: With `O=C(C1CCN(S(=O)(=O)Cc2ccccc2)CC1)N1CCCc2ccccc21` as the molecule, how does the activation (% of control) read?
A: 105%

Q: For `COc1ccccc1C1C2=C(COC2=O)Nc2cc3c(cc21)OCO3` (stereo not given), which activation (% of control) is on record?
A: 116%

Q: Which activation (% of control) does the source give for `CCOC(=O)N1CCN(CC(=O)Nc2cc(C)nn2-c2nc3ccccc3s2)CC1` here?
A: 101%

Q: With `COc1cc(OC)cc(C(=O)N[C@H](C(=O)Nc2nc3ccccc3[nH]2)C(C)C)c1` as the molecule, how does the activation (% of control) read?
A: 109%

Q: With `O=C(Cc1c[nH]c2ccccc12)OCCOC(=O)Cc1c[nH]c2ccccc12` as the molecule, how does the activation (% of control) read?
A: 94.1%

Q: Which activation (% of control) does the source give for `CCn1c(SCC(=O)N/N=C/C=C/c2ccccc2[N+](=O)[O-])nnc1-c1ccccc1` here?
A: 89.9%

Q: Which activation (% of control) does the source give for `C/C(=N\c1nc2ccccc2n1C)c1cc(Cl)ccc1O` here?
A: 92.8%

Q: For `c1ccc(-c2cn3c(n2)CCc2ccc4cccnc4c2-3)cc1`, which activation (% of control) is on record?
A: 94.3%

Q: For `COc1cccc(NC(=S)C(C#N)=C2N(C)c3ccccc3N2C)c1`, which activation (% of control) is on record?
A: 103%

Q: Which activation (% of control) does the source give for `Oc1c(C=Nc2cccc3nsnc23)ccc2ccccc12` here?
A: 95.4%

Q: Which activation (% of control) does the source give for `Oc1cccc2ccc(/C=C/c3ccc(Br)s3)nc12` here?
A: 103%

Q: For `COc1cccc(/C=C(/CC(=O)Nc2ccc(N3CCOCC3)cc2)c2nc3ccccc3s2)c1`, which activation (% of control) is on record?
A: 99.9%

Q: Which activation (% of control) does the source give for `CCOC(=O)CN(C)Cc1c[nH]c2ccccc12` here?
A: 88.5%

Q: Which activation (% of control) does the source give for `COc1ccc(/C=N/Nc2ncnc3sc4c(c23)CCCC4)cc1O` here?
A: 139% (active)

Q: With `COc1ccc([N+](=O)[O-])cc1C1NN=C(c2cccc3ccccc23)S1` (stereo not given) as the molecule, how does the activation (% of control) read?
A: 120%

Q: For `Cc1ccc(S(=O)(=O)Nc2nc3ccccc3nc2N2CCc3ccccc3C2)cc1`, which activation (% of control) is on record?
A: 105%

Q: For `Cc1csc2ncc(C(=O)N(Cc3ccccc3)c3ccccn3)c(=O)n12`, which activation (% of control) is on record?
A: 103%

Q: Which activation (% of control) does the source give for `O=[N+]([O-])c1ccc(N2CCN(S(=O)(=O)c3ccc4ccccc4c3)CC2)cc1NCc1ccco1` here?
A: 110%

Q: With `COc1cc(NS(=O)(=O)c2ccc(N/C=C(\C=O)c3nc4cc(Cl)ccc4o3)cc2)nc(OC)n1` as the molecule, how does the activation (% of control) read?
A: 93.1%

Q: With `CC(=O)Nc1ccc(NC(=O)COc2ccccc2C(=O)Nc2cccc(Cl)c2Cl)cc1` as the molecule, how does the activation (% of control) read?
A: 100%

Q: Which activation (% of control) does the source give for `Cc1ccc(Nc2nc(-c3sc(NC(=O)c4ccccc4)nc3C)cs2)cc1` here?
A: 105%

Q: For `C=CCn1c(-c2ccccc2OCC)n[nH]c1=S`, which activation (% of control) is on record?
A: 112%

Q: Which activation (% of control) does the source give for `CN1CCN(c2ccc([N+](=O)[O-])c(Sc3nc4ccccc4[nH]3)c2)CC1` here?
A: 96.2%

Q: Which activation (% of control) does the source give for `COCCCNc1nc2c(-c3cccc(C(F)(F)F)c3)nnn2c2ccccc12` here?
A: 98.4%

Q: With `CCOC(=O)c1c(-c2cccc(C)c2)csc1NC(=O)c1c(-c2ccccc2)noc1C` as the molecule, how does the activation (% of control) read?
A: 117%

Q: Which activation (% of control) does the source give for `Cn1nc(-c2ccc(Cl)cc2)c2cc(C(=O)NCc3ccco3)sc21` here?
A: 94.9%

Q: With `Cc1ccc(NC(=O)c2cc([N+](=O)[O-])ccc2Cl)c(O)c1` as the molecule, how does the activation (% of control) read?
A: 99.1%

Q: With `COc1ccccc1N1CCN(C(=O)c2cc3c(-c4ccc(Cl)cc4)nn(C)c3s2)CC1` as the molecule, how does the activation (% of control) read?
A: 93.1%

Q: With `COc1ccccc1-c1nnc(SCC(=O)N2CC(C)CC(C)C2)o1` (stereo not given) as the molecule, how does the activation (% of control) read?
A: 97%

Q: For `COc1ccc(NC(=O)ON=C2c3ccccc3-c3ccccc32)cc1`, which activation (% of control) is on record?
A: 107%

Q: For `O=C(Nc1cc(C(F)(F)F)ccc1Cl)c1cc(C2CC2)on1`, which activation (% of control) is on record?
A: 98.3%

Q: For `COc1ccccc1-c1nnc(NC(=O)c2ccc3ncsc3c2)o1`, which activation (% of control) is on record?
A: 137% (active)

Q: Which activation (% of control) does the source give for `COc1ccc(C)cc1NC(=O)c1[nH]c(C)c(C(C)=O)c1C` here?
A: 100%

Q: With `COC(=O)c1[nH]c2ccccc2c1NS(=O)(=O)c1ccc(OC)cc1OC` as the molecule, how does the activation (% of control) read?
A: 92.3%

Q: For `Cc1cccc(N(CC(=O)N=Nc2c(O)[nH]c3ccccc23)S(C)(=O)=O)c1C`, which activation (% of control) is on record?
A: 107%

Q: For `COc1ccc(-c2c3c(=O)n(C)c(=O)n(C)c3cn2-c2cccc(OC)c2)cc1`, which activation (% of control) is on record?
A: 101%

Q: With `C=CCCC(=O)Nc1nc(C)c(-c2csc(Nc3ccc(Cl)cc3)n2)s1` as the molecule, how does the activation (% of control) read?
A: 104%

Q: For `CCOC(=O)C1CCN(c2ncnc3c2oc2ccc(Br)cc23)CC1`, which activation (% of control) is on record?
A: 92.6%

Q: Which activation (% of control) does the source give for `Cc1nc(N=C(N)N)nc2c(C)cccc12` here?
A: 104%

Q: With `O=C(NCc1ccco1)c1cccn2c(=O)c3c4c(sc3nc12)CCCC4` as the molecule, how does the activation (% of control) read?
A: 87%

Q: Which activation (% of control) does the source give for `CSc1nc(N(C)NC(=O)c2cccc(C)c2)c2ccccc2n1` here?
A: 107%

Q: For `COc1nc(N=C(N)N)nc2c(C)cccc12`, which activation (% of control) is on record?
A: 102%

Q: With `CCSc1nnc(-c2cc3c(s2)-c2ccccc2CC3)o1` as the molecule, how does the activation (% of control) read?
A: 132% (active)
